The source of these data is the supplement of paper PMC7366291.

Structures can show the parent of a compound that is named as a salt. ± gives the standard deviation of the averaged measurements.

In one assay the test system is Danio rerio Tg(wt1b:EGFP) embryo, pronephros. Briefly: glomerular width (mean of left and right), fold change vs DMSO control; higher = wider glomerulus. As to conditions: 25 µM; exposure: 24-48 hpf. An outline of the steps:
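Dechorionated Tg(wt1b:EGFP) zebrafish embryos were treated with 25 μM compound in 0.5% DMSO, in HEPES-buffered E3 with 0.003% PTU, from 24 to 48 hpf at 28.5°C. On maximum projections of dorsal pronephros images, 16 hand-placed reference points in Fiji gave distances and angles, and values more than 2 SD from the feature mean were left out. Results are fold changes over the mean of same-day DMSO-treated embryos.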
Regarding `CC1(C)OC(=O)NC1=O` [Dimethadione], the glomerular width stood at 0.89 ± 0.031.

For `CC[C@H](c1ccc(O)cc1)[C@@H](CC)c1ccc(O)cc1` [Hexestrol], the glomerular width amounted to 0.94 ± 0.029.

`CS(=O)(=O)Nc1ccc([N+](=O)[O-])cc1Oc1ccccc1` [Nimesulide]: the glomerular width was 0.837 ± 0.056.

As to `Cc1noc(NS(=O)(=O)c2ccc(N)cc2)c1C` [Sulfisoxazole], the glomerular width stood at 1.04 ± 0.058.

In turn, `CN(Cc1ccc(C(C)(C)C)cc1)Cc1cccc2ccccc12` [Butenafine Hydrochloride] displayed a glomerular width of 0.9818 ± 0.007.

As to `CC1Cc2ccccc2N1NC(=O)c1ccc(Cl)c(S(N)(=O)=O)c1` (stereo not drawn) [Indapamide], the glomerular width was 0.904 ± 0.058.

Turning to `C[C@H]1C[C@H]2[C@@H]3CCC4=CC(=O)C=C[C@]4(C)[C@@]3(F)[C@@H](O)C[C@]2(C)[C@@]1(O)C(=O)CO` [Betamethasone], the glomerular width was determined as 1.17 ± 0.088.

Take `Nc1nc(N)nc(-c2cc(Cl)ccc2Cl)n1` [Irsogladine maleate]: the glomerular width worked out at 0.976 ± 0.016.

In turn, `CCc1nc(N)nc(N)c1-c1ccc(Cl)cc1` [Pyrimethamine] displayed a glomerular width of 1.15 ± 0.041.

In turn, `CC1CNc2c(cccc2S(=O)(=O)N[C@@H](CCCNC(=N)N)C(=O)N2CC[C@@H](C)C[C@@H]2C(=O)O)C1` (stereo partly drawn) [Argatroban] registered a glomerular width of 0.949 ± 0.041.

With `O=C1CCc2cc(OCCCCc3nnnn3C3CCCCC3)ccc2N1` [Cilostazol], the glomerular width is 1 ± 0.023.

Regarding `CN1CCN(C2=Nc3cc(Cl)ccc3Nc3ccccc32)CC1` [Clozapine], the glomerular width came to 1.05 ± 0.011.

With `CN(C)CCOC(c1ccc(Cl)cc1)c1ccccn1` (stereo not drawn) [Carbinoxamine maleate salt], the glomerular width stood at 0.999 ± 0.048.

`O=C(O)CCC(=O)c1ccc(-c2ccccc2)cc1` [Fenbufen] returned a glomerular width of 0.729 ± 0.11.

`CCCC(C(=O)OCCN(CC)CC)(c1ccccc1)c1ccccc1` [Proadifen hydrochloride] showed a glomerular width of 1.09 ± 0.071.

Consider `COc1cc(Cc2cnc(N)nc2N)cc(OC)c1OC` [Trimethoprim], for which the glomerular width worked out at 0.986 ± 0.013.

`Nc1ccc(S(=O)(=O)Nc2ccnn2-c2ccccc2)cc1` [Sulfaphenazole]: the glomerular width came out at 1.022 ± 0.0084.

Turning to `CN1C(C(=O)Nc2ccccn2)=C(O)c2sccc2S1(=O)=O` [Tenoxicam], the glomerular width amounted to 0.985 ± 0.022.

With `CCc1cccc(CC)c1NC(=O)CN(CC(=O)O)CC(=O)O` [Etifenin], the glomerular width turned out to be 1.052 ± 0.01.

`Nc1nc(=S)c2ncn([C@@H]3O[C@H](CO)[C@@H](O)[C@H]3O)c2[nH]1` [Thioguanosine] displayed a glomerular width of 1.02 ± 0.012.

Turning to `COc1nc(N)nc2c1ncn2[C@@H]1O[C@H](CO)[C@@H](O)[C@@H]1O` [Nelarabine], the glomerular width was determined as 0.992 ± 0.058.

Consider `Cc1cc(C(C)(C)C)c(O)c(C)c1CC1=NCCN1` [Oxymetazoline hydrochloride], for which the glomerular width worked out at 1.03 ± 0.078.

The molecule `COCCOC(=O)C1=C(C)NC(C)=C(C(=O)OC(C)C)C1c1cccc([N+](=O)[O-])c1` (stereo not drawn) [Nimodipine] showed a glomerular width of 0.786 ± 0.066.

As to `O=C(COc1ccc(Cl)cc1)N1CCN(Cc2ccc3c(c2)OCO3)CC1` [Fipexide hydrochloride], the glomerular width turned out to be 0.86 ± 0.031.

In turn, `CC1(C)O[C@@H]2C[C@H]3[C@@H]4CCC5=CC(=O)CC[C@]5(C)[C@@]4(F)[C@@H](O)C[C@]3(C)[C@]2(C(=O)CCl)O1` [Halcinonide] yielded a glomerular width of 1.18 ± 0.014.

`CC(C)(C)NC[C@H](O)COc1nsnc1N1CCOCC1` [Timolol maleate salt] yielded a glomerular width of 0.9995 ± 0.0057.

In turn, `CN1C2CCCC1CC(NC(=O)c1nn(C)c3ccccc13)C2` (stereo not drawn) [Granisetron] returned a glomerular width of 0.98 ± 0.024.

In the case of `COc1ccccc1N1CCN(CC(O)COc2cccc3ccccc23)CC1` (stereo not drawn) [Naftopidil dihydrochloride], the glomerular width was found to be 0.983 ± 0.024.

For a further assay the test system is unchanged. Kind of assay: fraction of imaged embryos annotated as normal kidney; higher = less nephrotoxic; extreme values may be limits of the assay. As to conditions: 25 µM; exposure: 24-48 hpf. An outline of the steps: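 Dechorionated Tg(wt1b:EGFP) zebrafish embryos were incubated with 25 μM compound in 0.5% DMSO, 5 mM HEPES-buffered E3 and 0.003% PTU from 24 to 48 hpf at 28.5°C. Pronephroi were then imaged by widefield fluorescence, and the fraction of embryos per treatment assigned by hand to the normal-kidney category is given.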
As for `CC(=O)c1ccc(S(=O)(=O)NC(=O)NC2CCCCC2)cc1` [Acetohexamide], the “fraction of imaged embryos annotated as normal kidney” value (shortened to “fraction of imaged embryos annotated”) stood at 0.833.

Take `Cn1c(NCCN(CCO)CCCc2ccc([N+](=O)[O-])cc2)cc(=O)n(C)c1=O` [Nifekalant]: the “fraction of imaged embryos annotated” value turned out to be 0.833.

In the case of `CCCCCCCN(CC)CCCC(O)c1ccc(NS(C)(=O)=O)cc1` (stereo not drawn) [Ibutilide fumarate], the “fraction of imaged embryos annotated” value amounted to 1.

Consider `CCN(CC)CCNC(=O)COc1ccc(OC)cc1` [Mefexamide hydrochloride], for which the “fraction of imaged embryos annotated” value amounted to 0.833.

With `O=C(CCCCC(=O)Nc1c(I)cc(I)c(C(=O)O)c1I)Nc1c(I)cc(I)c(C(=O)O)c1I` [Iodipamide], the “fraction of imaged embryos annotated” value was found to be 0.75.

Consider `Cc1ccsc1/C=C/C1=NCCCN1C` [Morantel tartrate], for which the “fraction of imaged embryos annotated” value came to 0.5.

`COc1cccc2c1C(=O)c1c(O)c3c(c(O)c1C2=O)C[C@@](O)(C(C)=O)C[C@@H]3O[C@H]1C[C@H](N)[C@H](O)[C@H](C)O1` [Daunorubicin hydrochloride]: the “fraction of imaged embryos annotated” value stood at 0.917.

In the case of `CCOC1O[C@H]([C@@H](COCc2ccccc2)OCc2ccccc2)[C@H](OCc2ccccc2)[C@H]1O` (stereo partly drawn) [Tribenoside], the “fraction of imaged embryos annotated” value was found to be 0.667.

Regarding `C#C[C@]1(O)CC[C@H]2[C@@H]3CCC4=CC(=O)CC[C@@H]4[C@H]3CC[C@@]21CC` [Norgestrel-(-)-D], the “fraction of imaged embryos annotated” value is 1.

On to `O=C(O)Cc1ccccc1Nc1c(Cl)cccc1Cl` [Diclofenac sodium], for which the “fraction of imaged embryos annotated” value amounted to 0.

On to `Nc1ccc(O)c(C(=O)O)c1` [Mesalamine], for which the “fraction of imaged embryos annotated” value came out at 0.917.

With `CC[C@H](C)C(=O)O[C@H]1CCC=C2C=C[C@H](C)[C@H](CC[C@@H]3C[C@@H](O)CC(=O)O3)[C@H]21` [Mevastatin], the “fraction of imaged embryos annotated” value was determined as 0.

In the case of `CC1(C)OC(=O)NC1=O` [Dimethadione], the “fraction of imaged embryos annotated” value worked out at 0.667.

As for `CC[C@H](c1ccc(O)cc1)[C@@H](CC)c1ccc(O)cc1` [Hexestrol], the “fraction of imaged embryos annotated” value turned out to be 0.25.

As for `CS(=O)(=O)Nc1ccc([N+](=O)[O-])cc1Oc1ccccc1` [Nimesulide], the “fraction of imaged embryos annotated” value stood at 0.

In the case of `Cc1noc(NS(=O)(=O)c2ccc(N)cc2)c1C` [Sulfisoxazole], the “fraction of imaged embryos annotated” value stood at 0.75.

For the molecule `CN(Cc1ccc(C(C)(C)C)cc1)Cc1cccc2ccccc12` [Butenafine Hydrochloride], the “fraction of imaged embryos annotated” value was 0.909.

Consider `CC1Cc2ccccc2N1NC(=O)c1ccc(Cl)c(S(N)(=O)=O)c1` (stereo not drawn) [Indapamide], for which the “fraction of imaged embryos annotated” value was determined as 0.909.

For `C[C@H]1C[C@H]2[C@@H]3CCC4=CC(=O)C=C[C@]4(C)[C@@]3(F)[C@@H](O)C[C@]2(C)[C@@]1(O)C(=O)CO` [Betamethasone], the “fraction of imaged embryos annotated” value came to 0.583.

In the case of `Nc1nc(N)nc(-c2cc(Cl)ccc2Cl)n1` [Irsogladine maleate], the “fraction of imaged embryos annotated” value came out at 0.909.

`CCc1nc(N)nc(N)c1-c1ccc(Cl)cc1` [Pyrimethamine]: the “fraction of imaged embryos annotated” value was 0.75.

Regarding `CC1CNc2c(cccc2S(=O)(=O)N[C@@H](CCCNC(=N)N)C(=O)N2CC[C@@H](C)C[C@@H]2C(=O)O)C1` (stereo partly drawn) [Argatroban], the “fraction of imaged embryos annotated” value is 0.909.

`O=C1CCc2cc(OCCCCc3nnnn3C3CCCCC3)ccc2N1` [Cilostazol]: the “fraction of imaged embryos annotated” value turned out to be 0.75.

As to `CN1CCN(C2=Nc3cc(Cl)ccc3Nc3ccccc32)CC1` [Clozapine], the “fraction of imaged embryos annotated” value was 1.

`CN(C)CCOC(c1ccc(Cl)cc1)c1ccccn1` (stereo not drawn) [Carbinoxamine maleate salt]: the “fraction of imaged embryos annotated” value was 0.9.

In the case of `O=C(O)CCC(=O)c1ccc(-c2ccccc2)cc1` [Fenbufen], the “fraction of imaged embryos annotated” value worked out at 0.0909.

`CCCC(C(=O)OCCN(CC)CC)(c1ccccc1)c1ccccc1` [Proadifen hydrochloride]: the “fraction of imaged embryos annotated” value was 0.889.

For `COc1cc(Cc2cnc(N)nc2N)cc(OC)c1OC` [Trimethoprim], the “fraction of imaged embryos annotated” value turned out to be 0.727.

Consider `Nc1ccc(S(=O)(=O)Nc2ccnn2-c2ccccc2)cc1` [Sulfaphenazole], for which the “fraction of imaged embryos annotated” value turned out to be 0.917.

For `CN1C(C(=O)Nc2ccccn2)=C(O)c2sccc2S1(=O)=O` [Tenoxicam], the “fraction of imaged embryos annotated” value was found to be 0.917.

For `CCc1cccc(CC)c1NC(=O)CN(CC(=O)O)CC(=O)O` [Etifenin], the “fraction of imaged embryos annotated” value worked out at 0.667.

On to `Nc1nc(=S)c2ncn([C@@H]3O[C@H](CO)[C@@H](O)[C@H]3O)c2[nH]1` [Thioguanosine], for which the “fraction of imaged embryos annotated” value was found to be 0.917.

Regarding `COc1nc(N)nc2c1ncn2[C@@H]1O[C@H](CO)[C@@H](O)[C@@H]1O` [Nelarabine], the “fraction of imaged embryos annotated” value is 0.727.

On to `Cc1cc(C(C)(C)C)c(O)c(C)c1CC1=NCCN1` [Oxymetazoline hydrochloride], for which the “fraction of imaged embryos annotated” value amounted to 0.833.

`COCCOC(=O)C1=C(C)NC(C)=C(C(=O)OC(C)C)C1c1cccc([N+](=O)[O-])c1` (stereo not drawn) [Nimodipine]: the “fraction of imaged embryos annotated” value is 0.5.

With `O=C(COc1ccc(Cl)cc1)N1CCN(Cc2ccc3c(c2)OCO3)CC1` [Fipexide hydrochloride], the “fraction of imaged embryos annotated” value stood at 0.75.

As for `CC1(C)O[C@@H]2C[C@H]3[C@@H]4CCC5=CC(=O)CC[C@]5(C)[C@@]4(F)[C@@H](O)C[C@]3(C)[C@]2(C(=O)CCl)O1` [Halcinonide], the “fraction of imaged embryos annotated” value was found to be 0.333.

With `CC(C)(C)NC[C@H](O)COc1nsnc1N1CCOCC1` [Timolol maleate salt], the “fraction of imaged embryos annotated” value is 0.833.

Take `CN1C2CCCC1CC(NC(=O)c1nn(C)c3ccccc13)C2` (stereo not drawn) [Granisetron]: the “fraction of imaged embryos annotated” value was found to be 0.917.

Turning to `COc1ccccc1N1CCN(CC(O)COc2cccc3ccccc23)CC1` (stereo not drawn) [Naftopidil dihydrochloride], the “fraction of imaged embryos annotated” value is 0.833.
